According to PubChem BioAssay (Tox21):
Records with an inconclusive call do not appear. Activity calls are given as the source filed them. Calls follow the shape of the dose curve; as a rule, active = well fitted cell-killing curve with a large enough effect in the repeat runs (not every such curve was filed as active); inconclusive = weak or mixed curves, or effect the other way; inactive = no such curve, though single readings can be large or run the other way.

test: qHTS assay to identify small molecule antagonists of the farnesoid-X-receptor (FXR) signaling pathway - cell viability counter screen (AID 743221); conditions: FXR-bla HEK293T viability, CellTiter-Glo luminescence, 16 h; series mostly up to 62.6 µM; also: nearly all actives have a fitted effect of over 50% in size
Source text: National Center for Advancing Translational Sciences [NCATS]
NIH Chemical Genomics Center [NCGC]
U.S. Environmental Protection Agency [EPA]
National Institutes of Environmental Health Sciences [NIEHS]
National Toxicology Program [NTP]
U.S. Food and Drug Administration [FDA]
The farnesoid-X-receptor (FXR), a nuclear hormone receptor, is highly expressed in liver, intestine, kidney and adrenal cortex. Natural ligands of FXR are the bile acids (Cholic acid, Chenodeoxy cholic acid etc). FXR is an important regulator of diverse metabolic pathways, including the bile acid homeostasis, lipid and glucose metabolisms. FXR regulates the expression of target genes by binding either as a monomer or as a heterodimer with the retinoid X receptor (RXR). Numerous studies have reported that FXR exerts protective function during cholestasis, diabetes, liver regeneration, and cancer. To identify compounds that inhibit FXR signaling, GeneBLAzer FXR-UAS-bla HEK 293T cell line (Invitrogen, Carlsbad, CA) containing a beta-lactamase reporter gene under the control of a UAS response element was used to screen the Tox21 10K compound library. The cytotoxicity of the Tox21 compound library against the FXR-bla cell line was tested in parallel by measuring the cell viability using CellTiter-Glo assay in the same wells.
Tox21 Assay Protocol Summary:
FXR-bla cells were dispensed at 5000 cells/5uL/well in 1536-well black wall/clear bottom plates using a Multidrop Combi (Thermo Fisher Scientific, Waltham, MA) dispenser. After the assay plates were incubated at 37 C and 5% CO2 for 5 h, 23 nL of compounds dissolved in DMSO, positive controls or DMSO only was transferred to the assay plate by a Pintool station (Kalypsys, San Diego, CA), followed by addition of 1 uL Chenodeoxycholic acid (50 uM, final concentration in the wells). The assay plates were incubated at 37C for 16 h. After 1 uL of LiveBLAzerTM B/G FRET substrate was added using a Bioraptr Flying Reagent Dispenser (FRD) workstation (Beckman Coulter, Indianapolis, IN), the plates were incubated at room temperature for 2 h, and fluorescence intensity was measured by an Envision plate reader (PerkinElmer, Shelton, CT). For cell viability readout that measures cytotoxicity, 4uL/well of CellTiter-Glo reagent was added into the assay plates using a Bioraptr FRD. After 30 min incubation at room temperature, the luminescence intensity in the plates was measured using a ViewLux plate reader (PerkinElmer).

Row | Compound | outcome
1 | COC(=O)c1ccccc1Cl | inactive
2 | C=CCOC(=O)CCCCCCCC | inactive
3 | CC(CC(=O)Cl)CC(C)(C)C (stereo not given) | inactive
4 | N[C@H]1C(O)O[C@H](CO)[C@@H](O)[C@@H]1O (stereo not given in full) | inactive
5 | c1coc(Cn2cccc2)c1 | inactive
6 | O=C(O)Cc1ccccc1Oc1ccc(Cl)cc1Cl | inactive
7 | COc1ccccc1N1CCN(CC(O)COc2cc(OC)c(OC)c(OC)c2)CC1 (stereo not given) | inactive
8 | Nc1ccc(C(=O)NCC(=O)O)cc1 | inactive
9 | Cc1cc(C)c(N)c(Cl)c1 | inactive
10 | CCCCCCCCCCCCCC(=O)OCC | inactive
11 | O=C(O)P(=O)(O)O | inactive
12 | CCCCCCCC(=O)N(C)C | inactive
13 | O=C(O)CCCCCCCCCC(=O)O | inactive
14 | CC(C)OC(=O)C(C(=O)OC(C)C)=C1SC=CS1 | inactive
15 | CC1=C(O)C(=O)CO1 | inactive
16 | CCc1ncc(C)[nH]1 | inactive
17 | C/C=C(\C)C=O | inactive
18 | CC(=O)Nc1ccc(OCCOCCOc2ccc(NC(C)=O)cc2)cc1 | inactive
19 | CCOC(=O)c1ccc(N(C)C)cc1 | inactive
20 | COC(=O)N/N=C/c1c[n+]([O-])c2ccccc2[n+]1[O-] | inactive

Row | Compound | outcome
21 | CCCCCCCCC1CO1 (stereo not given) | inactive
22 | C=CCCCCCCCCCCCCCC | inactive
23 | CC(=O)c1ccc2ccc3ccccc3c2c1 | inactive
24 | C=C(C)C(=O)OCCCC | inactive
25 | CN1CCN(C(=O)C2CCCCC2)CC1 | inactive
26 | O=S(=O)(O)CC(O)CCl (stereo not given) | inactive
27 | O=C(OOC(=O)c1ccccc1)c1ccccc1 | inactive
28 | N#Cc1ccccc1C#N | inactive
29 | NNC(=O)OCc1ccccc1 | inactive
30 | COC(=O)c1c(C)cc(O)c(C)c1O | inactive
31 | COC(=O)c1ccc(NC(C)=O)cc1OC | inactive
32 | O=Cc1ccccc1S(=O)(=O)O | inactive
33 | Nc1cc(S(=O)(=O)O)ccc1O | inactive
34 | C/C=C(\C)C(=O)OC/C=C(\C)CCC=C(C)C | inactive
35 | O=C1c2ccccc2C(=O)N1CO | inactive
36 | CC1(C)CC(N)CC(C)(C)N1 | inactive
37 | CC/C=C/CCCCCCCCCCOC(C)=O | inactive
38 | CCCCCCC(O)CO (stereo not given) | inactive
39 | CCCC(C)C(O)CC (stereo not given) | inactive
40 | N#CC1(N)CCCCC1 | inactive
